Source: PubChem BioAssay
In the library only some 2% were active in any assay of this set; here they are far more common.
NPSR antag = antagonists of human neuropeptide S receptor cAMP signaling. Q6W5P4. AID 1461. CHO-NPSR cells, cAMP TR-FRET, antagonist mode. actives 1% (n = 220,000). Potency, µM (top dose mostly 38.3 µM), for the others: at the highest dose activity change, negative = inhibition, most hits filed as inhibitors; also: potency is read from the fitted curve at half-maximal effect; % is scaled to controls: 0 for no effect and ±100 for the full control effect; nearly all actives have a fitted effect of over 50% in size
Target sequence (Q6W5P4 whole entry, looked up): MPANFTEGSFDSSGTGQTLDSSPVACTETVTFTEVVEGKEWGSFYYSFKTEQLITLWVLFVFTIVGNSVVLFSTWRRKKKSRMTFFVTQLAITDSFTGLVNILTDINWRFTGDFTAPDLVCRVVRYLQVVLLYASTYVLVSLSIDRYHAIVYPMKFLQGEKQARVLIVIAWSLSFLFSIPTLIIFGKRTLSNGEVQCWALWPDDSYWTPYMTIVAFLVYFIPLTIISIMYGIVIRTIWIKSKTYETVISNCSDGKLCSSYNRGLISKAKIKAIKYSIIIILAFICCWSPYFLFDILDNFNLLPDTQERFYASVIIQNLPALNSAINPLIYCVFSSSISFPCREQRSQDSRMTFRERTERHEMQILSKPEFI
ClpP mod = qHTS Assay for Activators of ClpP; ATP-dependent Clp protease proteolytic subunit (Bacillus subtilis (strain 168)), P80244; purified B. subtilis ClpP, FRET peptide cleavage, 20 min; Potency, µM (series often up to 57.5 µM), for the others: top-dose activity change, negative = active; actives 1.9% (n = 340,000); active = well fitted falling curve with a large enough effect; inconclusive = small, poorly fitted or top-dose-only effect; inactive = no such curve, though single readings can be large or run the other way; also: potency is read from the fitted curve at half-maximal effect; the source files actives as falling curves though it sought activators and does not explain the sign; nearly all actives have a fitted effect of over 65% in size
Target sequence (P80244 whole entry, looked up): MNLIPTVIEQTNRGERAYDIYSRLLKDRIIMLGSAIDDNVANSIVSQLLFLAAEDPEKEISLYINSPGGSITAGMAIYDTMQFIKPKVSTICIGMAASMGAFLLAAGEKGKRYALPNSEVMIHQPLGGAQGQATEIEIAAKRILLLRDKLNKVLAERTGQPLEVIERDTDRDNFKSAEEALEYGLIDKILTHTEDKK
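FRET quenching reversal measured ClpP activation: 10 microg/mL B. subtilis ClpP at pH 8 with the FRET-FV decapeptide, read at 430 nm after 320 nm excitation. The 20-min minus 0-min signal was scaled between DMSO/no-enzyme wells and ADEP (5.8 microM final).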
IL2 activator = activates IL-2 in a cell-based reporter assay; IL-2 activation reporter assay, cell-based qHTS; stimulated with anti-CD3/CD4/CD28 beads; in transgenic mouse T cells; activation, % (series mostly up to about 46 µM); actives 0.065% (n = 360,000); AID 652025; in the data active = activation above about 50%; inconclusive = mostly about 30% to 49%; also: 0% is about no effect
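Screening format: compound pinned onto unstimulated transgenic mouse T cells, 60 min incubation, then anti-CD3/anti-CD4/anti-CD28 bead stimulation for 18 hours at 37 degrees C, followed by EGFP and DsRed detection.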
PKM2 act = activators of human pyruvate kinase M2; P14618; purified PKM2, Kinase-Glo ATP luminescence, activation; response scale: 0% is enzyme alone, no compound; Potency, µM (doses to about 57.5 µM), for inactives: at the top dose activation, most hits filed as activators; actives 0.34% (n = 260,000); AID 1631; also: potency is read from the fitted curve at half-maximal effect; % is scaled to controls: 0 for no effect and ±100 for the full control effect; nearly all actives have a fitted effect of over 55% in size
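ATP formation by purified human PK-M2, quantified via coupled luciferase luminescence after 1 h at room temperature with 0.1 mM ADP and 0.5 mM PEP final.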
An asterisk follows results filed as active; [ ] = remark or other dose. Unless noted, calls follow the shape of the dose curve; as a rule, active = well fitted curve in the direction sought with a large enough effect; inconclusive = small, poorly fitted or top-dose-only effect, or another doubt; inactive = no such curve, though single readings can be large; an effect the other way counts as inactive or inconclusive.

COCCn1nnnc1C(c1cc2cc(C)ccc2[nH]c1=O)N1CCCCCC1 (stereo unspecified) was read as NPSR antag -7%[46.1 µM], ClpP mod 28µM*, IL2 activator 0 and PKM2 act 1%.
For O=C(C[n+]1csc2ccccc21)c1ccccc1 the results were ClpP mod 0%.
For COc1ccc(C2c3ccc4ccccc4c3Oc3ncn(CCN4CCOCC4)c(=N)c32)cc1OC (stereo unspecified) the results were NPSR antag 57%, ClpP mod -5%, IL2 activator -1 and PKM2 act 7%.
Cc1cccc(CSC2=CS(=O)(=O)c3ccccc3N2)c1 was read as NPSR antag 13%[46.1 µM], ClpP mod 1%, IL2 activator -3 and PKM2 act -2%.
`COc1ccc(CCN(C)C(=O)CSc2nnc(C3CC3)n2N)cc1OC` gave ClpP mod 25µM* and IL2 activator -2.
For CCOC(=O)CSc1nnc(Cc2ccccc2)n1-c1cccc(Cl)c1 the results were NPSR antag -13%[46.1 µM], ClpP mod 1%, IL2 activator 0 and PKM2 act 0%.
O=C1CCCC2=C1C1(CCCC1)N=C(Nc1nc3ccccc3s1)N2 was read as NPSR antag inconclusive, ClpP mod 28µM*, IL2 activator -2 and PKM2 act -5%.
For CCCCCn1c(=O)[nH]c2cc(C(=O)NCCN3CCC(C)CC3)ccc2c1=O the results were ClpP mod -1%, IL2 activator 0 and PKM2 act 4%.
Cc1cc(C)n(C(=O)c2ccc(NC(=O)C3COc4ccccc4O3)cc2)n1 (stereo unspecified) was read as NPSR antag inconclusive, ClpP mod 35µM*, IL2 activator 0 and PKM2 act 0%.
Screening CC(=O)Nc1ccc2nc(-c3ccncc3)[nH]c2c1 returned NPSR antag -5%[46.1 µM], ClpP mod 25µM*, IL2 activator 3 and PKM2 act -19%.
COc1ccc(-c2cn3c(C)c(C(=O)NCCN4CCOCC4)sc3n2)cc1 was read as NPSR antag -8%[46.1 µM], ClpP mod 22µM*, IL2 activator 1 and PKM2 act 1%.
`COc1ccccc1CNC(=O)C1CCC(=O)N1C(C)C` (stereo unspecified) gave IL2 activator 1.
`C/C=C\C=C/C(=O)Nc1cccc(C2=NOC3(C2)C[C@H](C(N)=O)N(C(=O)c2ccc(OC)cc2)C3)c1` (stereo partly specified) gave NPSR antag 19%, ClpP mod 0%, IL2 activator 3 and PKM2 act 14µM*.
`CC(C)(Oc1ccc(Cl)cc1)C(=O)N1CCN(c2ccccn2)CC1` gave NPSR antag -15%[46.1 µM], ClpP mod inconclusive, IL2 activator 0 and PKM2 act -2%.
Screening Cc1ccc(C(C)C)c(OCC(=O)N/N=C2\CC(=O)CC(C)(C)C2)c1 returned IL2 activator 0 and PKM2 act 5%.
`O=C(N/N=C\c1ccc(Oc2ccccc2)cc1)c1csnn1` gave NPSR antag -1%, ClpP mod inconclusive, IL2 activator -1 and PKM2 act -9%.
For Cc1csc2nc3ccccc3c(=O)n12 the results were NPSR antag 0%[46.1 µM], ClpP mod 14µM*, IL2 activator 0 and PKM2 act -6%.
`CC(=O)NC(Cc1cccc(C)c1)C(=O)NC1CCN(c2ncccc2[N+](=O)[O-])CC1` (stereo unspecified) gave NPSR antag -19%[46.1 µM], ClpP mod 16µM*, IL2 activator 2 and PKM2 act -10%.
For COc1ccc(C2C3=C(CC(C)(C)CC3=O)Nc3n[nH]c(C)c32)cc1 (stereo unspecified) the results were NPSR antag inconclusive, ClpP mod 35µM*, IL2 activator 0 and PKM2 act 15%.
Cc1ccc(/C=C/C(=O)c2ccccc(=O)c2O)c(C)c1 was read as NPSR antag -18%, ClpP mod 0%, IL2 activator -3 and PKM2 act 21%.
Screening CC(=O)Nc1ccc(S(=O)(=O)N2CCc3nc(-c4ccccc4)c4c(c3C2)CO[C@@H](C)C4)cc1 returned PKM2 act -3%[11.5 µM].
For Cn1c(SCc2ccc(F)cc2)nc2c([nH]c3ccccc32)c1=O the results were ClpP mod 1%.
Cc1ccc(-n2ncc3c(NCCc4ccccc4)ncnc32)cc1Cl was read as ClpP mod 32µM*.
Screening CCOC(=O)N1CCN(C(=O)C(CC)c2ccccc2)CC1 (stereo unspecified) returned NPSR antag 9%, ClpP mod 0%, IL2 activator 0 and PKM2 act -2%.
Screening COc1cccc(/C=C/c2onc(C)c2S(=O)(=O)N2CCC(C(=O)N3CCC(C)CC3)CC2)c1 returned ClpP mod 32µM*.
CCc1ccc(-c2nc3cc(NC(=O)c4ccc(C)c(C)c4)ccc3o2)cc1 was read as ClpP mod 4%.
O=C(CNc1cccc2ccccc12)c1ccc([N+](=O)[O-])cc1 was read as NPSR antag -10%[46.1 µM], ClpP mod 5.6µM*, IL2 activator 2 and PKM2 act -3%.
Screening COC(=O)C1=CN(Cc2cccs2)C=C(C(=O)OC)C1c1cccc(O)c1 returned NPSR antag 22%, IL2 activator 0 and PKM2 act -1%.
Screening O=S(=O)(c1ccccc1)c1nc(-c2ccccc2Cl)oc1N1CCCCCC1 returned ClpP mod -30%.
CCC(OC(=O)c1ccco1)C(=O)NC1CCCC1 (stereo unspecified) was read as IL2 activator 0 and PKM2 act -7%.
CCN(CC)c1ccc(NC(=O)CN2CCN(S(=O)(=O)c3cc(Cl)ccc3OC)CC2)cc1 was read as NPSR antag -17%[46.1 µM], ClpP mod 0%, IL2 activator -4 and PKM2 act -7%.
`O=C(c1cc(-c2cccs2)nc2ccccc12)N1CCN(S(=O)(=O)c2ccccc2)CC1` gave NPSR antag -29%[46.1 µM], ClpP mod 25µM*, IL2 activator -2 and PKM2 act inconclusive.
CC(C)C1N=C2c3ccccc3N=C(SCC(=O)NCc3ccccc3Cl)N2C1=O (stereo unspecified) was read as ClpP mod 4%.
Cc1cc2c(c(=O)n1C)C(Cc1ccccc1)C(C#N)=C(N)O2 (stereo unspecified) was read as NPSR antag -3%[46.1 µM], ClpP mod 28µM*, IL2 activator -3 and PKM2 act 19%.
For Cc1nc(N2CCOCC2)c2c3c(sc2n1)CCC3 the results were NPSR antag -11%, ClpP mod 0%, IL2 activator 0 and PKM2 act 0%.
COc1ccc(/C=C/C(=O)OCC(=O)N2CCCC2)c(OC)c1 was read as ClpP mod -13% and IL2 activator 0.
Screening COc1ccc(-c2[nH]ncc2CN2CCCOc3c(cccc3OC)C2)c(OC)c1 returned NPSR antag -5%, IL2 activator 4 and PKM2 act 5%.
COC(=O)c1cc2c(=O)n3ccccc3nc2n(Cc2cccnc2)c1=N was read as ClpP mod 6.3µM* and IL2 activator 5.
Screening c1ccc(CN2CCN(c3nc(N4CCOCC4)c4ccccc4n3)CC2)cc1 returned ClpP mod -26% and IL2 activator 0.
